In the library only some 17% were active in any assay of this set; here they are far more common.
DT40 TDP1 no CPT – qHTS for Inhibitors of human tyrosyl-DNA phosphodiesterase 1 (TDP1): qHTS in cells in absence of CPT. Potency, µM (top dose mostly 46.2 µM), for the others: top-dose activity change, negative = growth inhibition, most hits filed as inhibitors. AID 686978, 2013. 420,000 compounds, 15% hits. DT40 Tdp1-/- hTDP1 cells, no CPT, ATP luminescence, 48 h; note: % is set by controls: 0 for no effect and ±100 for the full control effect; nearly all actives have a fitted effect of over 55% in size
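DT40 Tdp1-/-;hTDP1 cells, no CPT (DMSO vehicle only), 400 cells/well; compounds pin-transferred; ≥48 hr, 37 °C; CellTiter-Glo 30 min RT dark, luminescence read.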
HepG2 viability – kills HepG2 cells in TGF-b inhibitor counter-screen; HepG2 CAGA-GFP viability, ATP luminescence, 18 h; Potency, µM (highest dose often 46.1 µM), inactives show at the highest dose activity change, negative = cytotoxicity, actives largely listed as cytotoxic; 410,000 compounds, 0.76% hits; AID 588856
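HepG2 CAGA-GFP cells (1000/well, DMEM with 1% FBS) received compound, then TGF-beta at 500 pg/mL final, and were incubated 18 hours at 37 degrees C. Viability was read by CellTiter-Glo luminescence. Media-only wells were set as complete cell-killing and DMSO as no toxicity.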
TGFb SMAD3 inh – blocks TGF-b signaling. HepG2 CAGA-GFP TGF-b/SMAD3 reporter, GFP fluorescence, 18 h; TGF-beta stimulated, 500 pg/mL final. Potency, µM (titrated, usually from 46.1 µM), inactives show at the highest dose activity, negative = inhibition, usual class: inhibitors. 410,000 compounds, 1.2% hits; note: % is set by controls: 0 for no effect and ±100 for the full control effect; nearly all actives have a fitted effect of over 65% in size
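Cell-based qHTS in HEPG2 carrying a CAGA-GFP Smad reporter; compounds added before 500 pg/mL final TGF-beta, 18 h incubation at 37 degrees C, GFP fluorescence quantified per cell by imaging cytometry.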
TDP1 cell CPT – DT40-hTDP1 cell growth loss with CPT. Potency, µM (highest dose often 46.2 µM), for the others: at the top dose activity change, negative = growth inhibition, usual class: inhibitors. 420,000 compounds, 12% hits. chicken DT40 Tdp1-/-;hTDP1 cells + 20 nM CPT, ATP luminescence, 48 h; note: % is set by controls: 0 for no effect and ±100 for the full control effect; nearly all actives have a fitted effect of over 55% in size
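Chicken DT40 Tdp1-/- cells complemented with human TDP1, 400 cells/well, exposed to compounds plus 20 nM camptothecin for at least 48 h at 37 C; viability read as ATP content by CellTiter-Glo luminescence.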
ATXN2 expr inh – inhibitors of ATXN2 expression; HEK-293 ATXN2-luciferase reporter, luminescence, 24 h; Potency, µM (series often up to 57 µM), for inactives: top-dose activity change, negative = inhibition, most hits filed as inhibitors; 360,000 compounds, 0.72% hits; AID 1745845; note: % is set by controls: 0 for no effect and ±100 for the full control effect; nearly all actives have a fitted effect of over 55% in size
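qHTS (up to 57 uM final) was run with 24 h compound exposure of reporter cells at 37 °C. Each well was multiplexed: SteadyGlo luminescence measured ATXN2-luciferase expression after a fluorogenic Gly-Phe-AFC viability readout (25 uM final).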
ATXN viability – cell viability loss in ATXN counter-screen. S2 cells (HEK-293 line with an ATXN2-luciferase reporter) viability, CellTiter-Fluor protease fluorescence, 24 h. Potency, µM (top dose mostly 56.7 µM), usual class: cytotoxic. 400,000 compounds, 0.49% hits; note: nearly all actives have a fitted effect of over 40% in size
Starred values were filed as active, the others as inactive; i = inactive; ? = inconclusive; · = no result given. Calls come from the whole dose curve; as a rule, active = well fitted curve in the direction sought with a large enough effect; inconclusive = small, poorly fitted or top-dose-only effect, or another doubt; inactive = no such curve, though single readings can be large; an effect the other way counts as inactive or inconclusive. Potency is the fitted concentration of half-maximal effect.

SMILES | DT40 TDP1 no CPT | HepG2 viability | TGFb SMAD3 inh | TDP1 cell CPT | ATXN2 expr inh | ATXN viability
CC(C)CCNC(=O)c1ccc2c(c1)N(Cc1cccc(Cl)c1)C(=O)c1ccccc1S2 | 21µM* | -13% | -16% | ? | · | ·
O=C(CN1C(=O)C2C3C=CC(C3)C2C1=O)OCC(=O)c1ccc(Cl)c([N+](=O)[O-])c1 (stereo not given) | ? | 0% | -11% | 21µM* | -11% | i
CC(C)c1nc2oc3c(NCC4CCCO4)ncnc3c2c2c1COC(C)(C)C2 (stereo not given) | 15µM* | -3% | -9% | ? | -14% | i
CC(C)(C)c1ccc(/C=N/NC(=O)c2ccccn2)cc1 | ? | -33% | 9% | -7% | ? | i
CCN(CC(=O)Nc1ccc2c(c1)OCCO2)C(=O)COc1ccc(C)cc1 | -3% | 0% | 1% | -1% | 8% | i
NC(=O)C1=C[C@@H](c2ccc(C(F)(F)F)cc2)C[C@@H](OCCCCO)O1 | 10% | -5% | -27% | 7% | -5% | i
CC(=O)ON=C1C=CC(=C(C#N)c2ccccc2)C=C1 | 3.3µM* | -52% | ? | 2.3µM* | 14µM* | 14µM*
CCCSc1ncc(Cl)c(C(=O)Nc2ccc(S(=O)(=O)Nc3ncccn3)cc2)n1 | -5% | 1% | 22% | -6% | 9% | i
Nc1ncnc2c1ncn2[C@@H]1O[C@H](CNCc2ccccc2OCC(=O)N2CCCCC2)[C@@H](O)[C@H]1O | -10% | 1% | -10% | -21% | 5% | i
COc1ccc(/C=N\NC(=O)C2COc3ccccc3O2)cc1O (stereo not given) | ? | -36% | -14% | 15µM* | -2% | i
COC(=O)C1=CN(c2ccc(F)cc2)C(N)=C(C#N)C1c1ccc(-c2ccccc2)cc1 (stereo not given) | 5.8µM* | · | · | 7.3µM* | · | ·
CCC(=O)N1CCN(c2ccccc2NC(=O)COc2cccc(C)c2)CC1 | -24% | -33% | 8% | ? | -20% | i
COC(=O)[C@]12CCCCC=C1N(Cc1ccc(Cl)cc1Cl)C(=O)[C@H](CC(=O)N1CCSCC1)C2 | 16µM* | · | · | ? | -6% | i
CCOc1ccc(/C=C/C(=O)Nc2ccc3nc(N(CC)CC)cc(C)c3c2)cc1OC | 10µM* | -56% | ? | 5.2µM* | · | ·
COc1ccc(C2CC3(CC(C)(C)NC(=S)N3)Oc3cc(O)cc(C)c32)cc1 (stereo not given) | 8.2µM* | -25% | 15% | 9.2µM* | -5% | ?
NCCSc1nc2ccccc2s1 | 11µM* | -28% | -14% | ? | · | ·
COc1ccc(CSc2nc3ccncc3n2Cc2nc(-c3ccc(OC)c(OC)c3)oc2C)cc1 | ? | -67% | ? | 26µM* | -32% | ·
O=C1/C(=C/C=C/c2ccccc2)Oc2c1ccc(O)c2CN1CCN(CCO)CC1 | ? | -16% | -19% | ? | · | i
Cc1ccc(S(=O)(=O)N2CCC(=O)N([C@H](COCc3cccc(Cl)c3)Cc3ccccc3)CC2)cc1 | 21µM* | · | · | ? | 6% | i
CCOc1c2c(c(-c3ccc4c(c3)OCO4)c3cc(OC)c(OC)cc13)C(=O)OC2 | 0.56µM* | -40% | ? | 0.89µM* | · | ·
NC(=O)CSc1ncc2c(n1)-c1ccccc1N(Cc1ccc(Cl)cc1)S2(=O)=O | ? | 8% | 6% | ? | -1% | i
CCc1ccc(C(=O)c2cnc3ccc(F)cc3c2S(=O)(=O)c2ccccc2)cc1 | 5.8µM* | -21% | 3% | 5.2µM* | ? | ?
COc1cc(/C=C2\SC(=S)N(NC(=O)c3cccc(O)c3)C2=O)ccc1O | 23µM* | 8% | 68% | 16µM* | 5% | ?
COC(=O)C1(Cc2cc(-c3cccnc3)no2)CCN(C(=O)OC(C)(C)C)CC1 | ? | 2% | 2% | ? | 11% | i

Screening results from PubChem BioAssay.
